The full ranking holds about 140,000 sequences; the median of “enrichment ratio after two sorts for PhoP signalling” is about 0, and the highest 2% start at about 11. The sample as a whole holds a higher share of the highest values than the screen did.

The chains are these.
B1: PhoQ; a variant is named by its letters at X, in order, P23837 (parent)
chain: MKKLLRLFFPLSLRVRFLLATAAVVLVLSLAYGMVALIGYSVSFDKTTFRLLRGESNLFYTLAKWENNKLHVELPENIDKQSPTMTLIYDENGQLLWAQRDVPWLMKMIQPDWLKSNGFHEIEADVNDTSLLLSGDHSIQQQLQEVREDDDDAEMTHSVAVNVYPATSRMPKLTIVVVDTIPVELKSSYMVWSWFIYVLSANLLLVIPLLWVAAWWSLRPIEALAKEVRELEEHNRELLNPATTRELTSLVRNLNRLLKSERERYDKYRTTLTDLTHSLKTPLXXLQXXLRSLRSEKMSVSDAEPVMLEQISRISQQIGYYLHRASMRGGTLLSRELHPVAPLLDNLTSALNKVYQRKGVNISLDISPEISFVGEQNDFVEVMGNVLDNACKYCLEFVEISARQTDEHLYIVVEDDGPGIPLSKREVIFDRGQRVDTLRPGQGVGLAVAREITEQYEGKIVAGESMLGGARMEVIFGRQHSAPKDE

The variants in the assay derive from B1. The assay is described as follows: enrichment ratio after two sorts for PhoP signalling (ratio (wild type AVST 3.29)); higher = more functional. To be noted: with PhoP (E. coli).
WSQP: the enrichment ratio was not above 0.25.
The value for DYLR was not above 0.25; that for WNLT was not above 0.25.
The value for RHIF was not above 0.25; that for HCDL was not above 0.25.
With AKSI the figure was 22.7; with AHSI, not above 0.25.
For the variant AISI, the enrichment ratio was determined as 22.
The value for ADSI was not above 0.25; that for AKDH was not above 0.25; that for WISI was not above 0.25.
The value for ENLY was not above 0.25.
The value for RIVL was not above 0.25; that for YQAH was not above 0.25.
Take TFMT: the enrichment ratio is not above 0.25.
The value for NVLI was not above 0.25.
With HGLI the figure was 13.3.
With HGCI the figure was 17.9; with GNLI, 15.8; with HGCK, not above 0.25.
For HYLI, the enrichment ratio is not above 0.25.
With GVLA the figure was 4.95.
The value for HGCS was not above 0.25; that for GVLI was 15.6; that for LNLI was not above 0.25.
The value for GILI was 8.37; that for HGDK was not above 0.25; that for LTRF was not above 0.25.
QPSN: the enrichment ratio was not above 0.25.
The value for PTQL was not above 0.25.
With YSHY the figure was not above 0.25; with FFLI, not above 0.25; with CNHF, not above 0.25.
With QGDK the figure was not above 0.25.
Turning to CNLI, the enrichment ratio is 12.7.
With CFLI the figure was not above 0.25; with RGLI, not above 0.25; with WGLT, not above 0.25.
The value for QGLI was 13.3; that for TGLI was 12.2.
With WGLI, the enrichment ratio stood at 13.6.
With NGLI the figure was 2.73; with WGLA, not above 0.25.
With VTWM the figure was not above 0.25; with QDLV, not above 0.25.
The value for WQPN was not above 0.25; that for FGKS was not above 0.25; that for AKLI was 4.91.
For the variant NILI, the enrichment ratio was determined as 0.917.
The value for MGLS was 5.14; that for YHLI was not above 0.25.
With MKLI the figure was 3.78.
The value for TKLI was 13; that for MGLI was 14.4; that for MGDK was not above 0.25.
Take GGLI: the enrichment ratio amounted to 11.9.
With PKIA the figure was not above 0.25; with NPEC, not above 0.25; with DYPI, not above 0.25.
The value for HHAA was not above 0.25; that for VYEG was not above 0.25; that for GTRK was not above 0.25.
With AKAK the figure was not above 0.25.
DHNF: the enrichment ratio was not above 0.25.
With WHAF the figure was not above 0.25; with SGQH, 11.9.
With SGVG the figure was 5.22; with SGKH, not above 0.25.
The value for SGVA was 19; that for TGVN was 5.82.
For the variant SGVS, the enrichment ratio is 13.
The value for SGVN was 16.8.
The value for SGWI was 2.76; that for SGVK was not above 0.25.
With SGPN the figure was not above 0.25; with SGQN, not above 0.25.
For SGGD, the enrichment ratio was not above 0.25.
The value for VDSY was not above 0.25; that for ELCR was not above 0.25; that for DCKP was not above 0.25.
With MYPK the figure was not above 0.25; with EFWG, not above 0.25.
With AFDK the figure was not above 0.25.
As for FLSH, the enrichment ratio was not above 0.25.
With MHCH, the enrichment ratio was not above 0.25.
Regarding SEFH, the enrichment ratio worked out at 4.4.
With EFPG the figure was not above 0.25; with REIT, not above 0.25; with HGRF, not above 0.25.
With SGGG the figure was not above 0.25; with SGVM, 13.3.
The value for TGVQ was 7.73; that for SGWM was 9.28.
As to SGGM, the enrichment ratio worked out at 8.79.
With SGVQ the figure was 20.5.
The value for HQTQ was not above 0.25; that for KFHQ was not above 0.25; that for PSSG was not above 0.25.
Turning to AGQH, the enrichment ratio is not above 0.25.
With HPFG the figure was not above 0.25.
In the case of NWHP, the enrichment ratio was not above 0.25.
With LKHK the figure was not above 0.25; with FCCM, not above 0.25; with VCCM, 13.1.
With FSCM the figure was 16.6; with VSCM, 13.1.
The value for KCCM was not above 0.25; that for LCCM was not above 0.25; that for VSCK was not above 0.25.
In the case of TSCM, the enrichment ratio was 25.8.
The value for MMCM was not above 0.25.
With RSCM the figure was not above 0.25; with KSCM, not above 0.25; with NSCM, not above 0.25.
With LKST the figure was not above 0.25.
On to GVIN, for which the enrichment ratio was not above 0.25.
The value for MQIN was not above 0.25; that for QHSN was not above 0.25.
With YAPD the figure was not above 0.25.
The value for QLGK was 3.11.
Regarding MDFQ, the enrichment ratio was not above 0.25.
In the case of YSCK, the enrichment ratio is not above 0.25.
On to VNCM, for which the enrichment ratio is 4.53.
The value for YRCM was not above 0.25.
With SSCK the figure was 4.35; with YSCM, 12.8; with SSCM, 19.
The value for AINP was not above 0.25; that for SWTQ was not above 0.25.
Turning to HGMH, the enrichment ratio is not above 0.25.
With TGMH the figure was 14.5.
The value for AYMH was not above 0.25; that for THMH was 13.2.
With AGWR the figure was not above 0.25.
For the variant AHMH, the enrichment ratio is not above 0.25.
With AGMH the figure was 26; with RGMH, not above 0.25; with NHMH, not above 0.25.
The value for PWRH was not above 0.25; that for DSMV was not above 0.25.
The value for ALNP was not above 0.25; that for ILLI was not above 0.25; that for IWRF was not above 0.25.
For the variant LDDP, the enrichment ratio was not above 0.25.
The value for AMCF was 12.3; that for NMCF was not above 0.25; that for NHCF was not above 0.25.
With WICF the figure was not above 0.25; with AICF, 13.5.
With AKCF the figure was 1.73.
For SHCF, the enrichment ratio was 7.35.
With THCF the figure was 17.5; with MMCF, not above 0.25; with PLCF, not above 0.25.
With ALCF the figure was 13.2.
The value for NICF was not above 0.25; that for IASH was not above 0.25; that for FYVH was not above 0.25.
Take ESKG: the enrichment ratio was not above 0.25.
The value for WMCQ was not above 0.25; that for VWMT was not above 0.25; that for PQSG was not above 0.25.
With VPYN the figure was not above 0.25.
The value for AAPG was not above 0.25; that for DMIH was not above 0.25.
For MFGN, the enrichment ratio was not above 0.25.
For SKFA, the enrichment ratio was not above 0.25.
The value for SKAI was 14.
The value for SLAI was 15.7; that for IQAI was not above 0.25.
Consider SAAI, for which the enrichment ratio was determined as 7.86.
As for VLAI, the enrichment ratio is not above 0.25.
With WLAI the figure was not above 0.25.
With SKPA the figure was not above 0.25.
With SQAI, the enrichment ratio stood at 15.1.
The value for YGYC was not above 0.25.
In the case of YRGI, the enrichment ratio is not above 0.25.
With YDSS the figure was not above 0.25.
Turning to AHPL, the enrichment ratio is not above 0.25.
In the case of RPNK, the enrichment ratio was not above 0.25.
The value for KYLE was not above 0.25; that for SSLE was 12; that for NELE was not above 0.25.
On to KSLE, for which the enrichment ratio was not above 0.25.
With QELE the figure was not above 0.25; with SELE, 21.5; with SQLE, 16.5.
With DPLE the figure was not above 0.25; with SEVE, 6.62; with FELE, 20.4.
The value for SPLE was not above 0.25; that for SFLE was not above 0.25.
As for LDMG, the enrichment ratio is not above 0.25.
With LDRD the figure was not above 0.25; with SKTY, not above 0.25.
Consider FKIR, for which the enrichment ratio was not above 0.25.
The value for PKAM was not above 0.25; that for NVYD was not above 0.25.
With IGIE the figure was not above 0.25; with KYVT, not above 0.25; with PQLS, not above 0.25.
With PYIW the figure was not above 0.25; with GTLE, 14.3; with LTLE, not above 0.25.
Turning to GQLE, the enrichment ratio is 14.3.
Regarding WQLE, the enrichment ratio was not above 0.25.
Consider YTLE, for which the enrichment ratio stood at 3.23.
The value for GYLE was not above 0.25; that for TWHD was not above 0.25; that for YYAE was not above 0.25.
In the case of KCKS, the enrichment ratio was not above 0.25.
The value for HTMI was 1.06; that for WRCP was not above 0.25; that for FWNS was not above 0.25.
With AVWR the figure was not above 0.25; with AVPM, 1.53.
AVWM: the enrichment ratio was not above 0.25.
The value for AVSH was 12.4; that for AVTM was 12.4.
With AVCC the figure was 8.73; with AVMH, 11.8; with AVGM, 3.94.
With AVAM the figure was 3.19.
With AVCV, the enrichment ratio amounted to 5.84.
On to AVTH, for which the enrichment ratio was found to be 9.18.
With AVCK the figure was 16.2.
The value for MFGF was not above 0.25; that for LYKG was not above 0.25.
Take ASIY: the enrichment ratio stood at 3.82.
The value for VFVG was not above 0.25; that for DYAM was not above 0.25; that for DHDS was not above 0.25.
The value for PVCG was not above 0.25; that for NVCH was not above 0.25; that for AVCH was 13.
With AVCM the figure was 15.4; with FVCM, 2.91; with NVCM, not above 0.25.
NVCG: the enrichment ratio was not above 0.25.
With AVAT the figure was not above 0.25; with AVTI, 10.4.
Consider TVAH, for which the enrichment ratio turned out to be 3.22.
The value for AVAH was 13.4; that for AVCG was 16.
The value for DWKH was not above 0.25.
Turning to QWAC, the enrichment ratio was not above 0.25.
With PYDI the figure was not above 0.25; with SRND, not above 0.25; with DGIY, not above 0.25.
With KFTT the figure was not above 0.25.
With MWVS the figure was not above 0.25; with NKPN, not above 0.25.
Turning to STYR, the enrichment ratio was not above 0.25.
With AVCE the figure was not above 0.25; with AVCS, 8.99; with AVCI, 21.8.
Turning to RVVQ, the enrichment ratio is not above 0.25.
With VRPL the figure was not above 0.25.
With IQLV the figure was not above 0.25.
With AQIQ the figure was 27.9; with AQQQ, not above 0.25; with ACVQ, 2.26.
Turning to AEIQ, the enrichment ratio was determined as 24.4.
The value for AEFQ was 3.73.
For the variant AEIA, the enrichment ratio worked out at 15.4.
With ACIQ the figure was 11.8; with AEHP, not above 0.25.
With ACHP the figure was not above 0.25; with AEIV, 4.76.
The value for AEIE was not above 0.25; that for AQHP was not above 0.25.
Turning to KAHK, the enrichment ratio is not above 0.25.
For the variant LFVQ, the enrichment ratio was not above 0.25.
With MTRG, the enrichment ratio is not above 0.25.
As to YDCD, the enrichment ratio is not above 0.25.
With TFDY the figure was not above 0.25; with SERL, not above 0.25; with WHLP, not above 0.25.
With KMMG the figure was not above 0.25; with AKIQ, not above 0.25.
On to AEIS, for which the enrichment ratio turned out to be 10.8.
As to AEYL, the enrichment ratio came out at 6.74.
With AENL the figure was not above 0.25.
The value for ADIQ was 21.4; that for AEIT was 2.48.
With AEIL, the enrichment ratio is 28.2.
The value for AHIQ was not above 0.25; that for AEPM was 0.861.
Regarding AEII, the enrichment ratio is 16.4.
With AEIM the figure was 15.7; with THTQ, 1.45.
With EWAP, the enrichment ratio was not above 0.25.
On to GFIS, for which the enrichment ratio was not above 0.25.
The value for LHFN was not above 0.25; that for NVLT was not above 0.25; that for SCYK was not above 0.25.
With DWIV, the enrichment ratio is not above 0.25.
The value for KRHG was not above 0.25; that for NHPL was not above 0.25; that for KIDW was not above 0.25.
The value for GARI was not above 0.25; that for QYLE was not above 0.25.
With FEPL the figure was not above 0.25; with QDSM, not above 0.25.
On to QQSM, for which the enrichment ratio came out at 13.3.
The value for QSSM was 15.9; that for QRSM was not above 0.25; that for QPSM was not above 0.25.
The value for TPSM was not above 0.25.

Values taken from a collection of fitness landscapes (doi:10.1126/science.1257360).
